The results in this text go back to PubChem BioAssay.

Assay [1] in a line: antimalarial activity against Dd2 strain (AID 2302;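 active means growth inhibition above 50% at the single 2 µM test dose, taken to imply half-maximal potency below 2 µM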;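 further: 0% = DMSO untreated growth and 100% = chloroquine plus artemisinin killed control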). The conditions noted are these: P. falciparum Dd2 in RBCs, LDH growth readout, 72 h; at 2 µM; hits give high values.
The nature of assay [2]: HepG2 cytotoxicity, primary screen, cytotoxicity control for P. falciparum antimalarial project, cell-based, ATP luminescence (AID 2303;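 active means inhibition above 50%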;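 further: 0% = DMSO wells and 100% = digitonin-killed cells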). The conditions noted are these: HepG2 viability, 24-48 h, at 10 µM, hits give high values.
Assay [3] concerns the target L-lactate dehydrogenase (Plasmodium falciparum (isolate CDC / Honduras)) (UniProt Q27743). Briefly: PfLDH activity inhibition – cell lysate, 3D7 strain, counter-screen for P. falciparum growth inhibition project (AID 2304).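 Further: 0% = vehicle and 100% = reference inhibitor.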 The conditions noted are these: P. falciparum 3D7 crude extract, LDH APAD/NBT absorbance; at 2 µM; hits give high values. A general note: A counterscreen serves to expose hits that act by an unwanted route or on another target.

A short description of assay [4]: inhibition of 3D7 malaria parasite growth – strain 3D7 (AID 2306).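 Further: 0% = DMSO wells and 100% = chloroquine plus artemisinin control wells.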 The conditions noted are these: P. falciparum 3D7 erythrocytic growth, LDH absorbance, 72 h; at 2 µM; hits give high values.
Assay [5] addresses Calcium-dependent protein kinase 1 (Plasmodium falciparum (isolate 3D7)) (UniProt P62344). Briefly: PfCDPK1 kinase inhibitors, biochemical, TCAMS library (AID 1159585; cut-off not given, nearly all actives have IC50 up to about 0.98 µM;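 further: inhibitors leave more ATP so luminescence rises with inhibition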). The conditions noted are these: recombinant PfCDPK1, Kinase-Glo ATP depletion luminescence.
Assay [6] deals with Plasmodium falciparum protein kinase 6 (PK6, PF3D7_1337100) (UniProt Q8IDW1). Put plainly: PfPK6 kinase inhibitors, biochemical, TCAMS library (AID 1159586). The conditions noted are these: recombinant PfPK6, Kinase-Glo ATP depletion luminescence.
Sequence of Plasmodium falciparum protein kinase 6 (PK6, PF3D7_1337100) (Q8IDW1 1-305): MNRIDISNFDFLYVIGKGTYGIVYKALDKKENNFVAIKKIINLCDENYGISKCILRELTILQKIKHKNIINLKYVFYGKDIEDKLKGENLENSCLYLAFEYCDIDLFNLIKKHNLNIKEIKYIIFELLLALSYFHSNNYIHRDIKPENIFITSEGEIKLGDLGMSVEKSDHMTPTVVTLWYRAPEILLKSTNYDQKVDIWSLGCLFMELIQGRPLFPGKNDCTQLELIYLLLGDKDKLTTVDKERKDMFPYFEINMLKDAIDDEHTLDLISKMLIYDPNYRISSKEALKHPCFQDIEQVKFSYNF
Assay [7] deals with Protein kinase 7 (PK7), Plasmodium falciparum 3D7 (PF3D7_0213400) (UniProt Q7YTF7). Briefly: inhibition of Plasmodium PK7 catalytic activity – biochemical, TCAMS antimalarial set, Kinase-Glo luminescence (AID 1159587). The conditions noted are these: recombinant PfPK7, Kinase-Glo ATP depletion luminescence.
Sequence of Protein kinase 7 (PK7), Plasmodium falciparum 3D7 (PF3D7_0213400) (Q7YTF7 1-343): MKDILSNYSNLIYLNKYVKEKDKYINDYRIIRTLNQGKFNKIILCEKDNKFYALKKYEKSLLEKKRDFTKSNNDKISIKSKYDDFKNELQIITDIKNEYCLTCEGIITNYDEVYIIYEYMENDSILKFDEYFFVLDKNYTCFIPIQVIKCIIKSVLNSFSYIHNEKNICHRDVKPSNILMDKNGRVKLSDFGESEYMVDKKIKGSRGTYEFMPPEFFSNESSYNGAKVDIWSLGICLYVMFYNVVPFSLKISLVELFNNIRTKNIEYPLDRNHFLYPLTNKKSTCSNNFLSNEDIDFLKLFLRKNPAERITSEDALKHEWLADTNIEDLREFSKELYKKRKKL
For assay [8], the target named is Calcium-dependent protein kinase 4 (Plasmodium falciparum (isolate 3D7)) (UniProt Q8IBS5). Briefly: PfCDPK4 kinase inhibitors, biochemical, TCAMS library (AID 1159588; cut-off not given, nearly all actives have IC50 up to about 0.91 µM). The conditions noted are these: recombinant PfCDPK4, Kinase-Glo ATP depletion luminescence. Background: In Kinase-Glo more light means more ATP remaining.
Sequence of Calcium-dependent protein kinase 4 (Plasmodium falciparum (isolate 3D7)) (Q8IBS5 whole entry, looked up): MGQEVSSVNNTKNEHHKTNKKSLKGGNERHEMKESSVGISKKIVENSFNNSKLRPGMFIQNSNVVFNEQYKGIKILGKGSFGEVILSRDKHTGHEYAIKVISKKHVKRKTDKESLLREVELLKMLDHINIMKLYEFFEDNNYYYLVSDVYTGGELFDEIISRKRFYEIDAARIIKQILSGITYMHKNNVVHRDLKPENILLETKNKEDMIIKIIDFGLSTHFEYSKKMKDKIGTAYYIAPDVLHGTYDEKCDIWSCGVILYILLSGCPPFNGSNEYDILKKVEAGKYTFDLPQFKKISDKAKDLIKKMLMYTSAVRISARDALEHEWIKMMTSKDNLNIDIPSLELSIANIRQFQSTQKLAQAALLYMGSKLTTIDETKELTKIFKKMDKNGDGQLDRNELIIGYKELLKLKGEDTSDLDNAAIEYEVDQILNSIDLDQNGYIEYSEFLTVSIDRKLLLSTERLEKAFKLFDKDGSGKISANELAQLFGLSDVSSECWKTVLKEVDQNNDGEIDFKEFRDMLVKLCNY

Unmarked numbers belong to inactive results. For part of these data: Entries with a potency or affinity are not part of this list. Activity calls are given as the source filed them. Unless noted, how the calls were made is not given here.

Sequence of Calcium-dependent protein kinase 1 (Plasmodium falciparum (isolate 3D7)) (P62344 whole entry, looked up): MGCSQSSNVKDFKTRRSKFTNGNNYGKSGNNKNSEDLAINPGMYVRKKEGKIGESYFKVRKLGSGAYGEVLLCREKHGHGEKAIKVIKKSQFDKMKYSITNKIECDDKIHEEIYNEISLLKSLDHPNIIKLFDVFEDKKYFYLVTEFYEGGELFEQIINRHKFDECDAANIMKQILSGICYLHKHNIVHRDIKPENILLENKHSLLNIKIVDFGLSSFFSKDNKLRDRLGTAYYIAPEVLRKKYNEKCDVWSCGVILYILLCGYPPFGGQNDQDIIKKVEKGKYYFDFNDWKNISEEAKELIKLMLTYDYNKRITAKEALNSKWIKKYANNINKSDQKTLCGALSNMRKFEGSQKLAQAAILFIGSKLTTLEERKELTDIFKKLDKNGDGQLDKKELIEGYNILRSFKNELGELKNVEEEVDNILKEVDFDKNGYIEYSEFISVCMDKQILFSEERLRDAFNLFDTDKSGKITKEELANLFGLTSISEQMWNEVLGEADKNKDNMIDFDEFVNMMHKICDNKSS
Sequence of L-lactate dehydrogenase (Plasmodium falciparum (isolate CDC / Honduras)) (Q27743 whole entry, looked up): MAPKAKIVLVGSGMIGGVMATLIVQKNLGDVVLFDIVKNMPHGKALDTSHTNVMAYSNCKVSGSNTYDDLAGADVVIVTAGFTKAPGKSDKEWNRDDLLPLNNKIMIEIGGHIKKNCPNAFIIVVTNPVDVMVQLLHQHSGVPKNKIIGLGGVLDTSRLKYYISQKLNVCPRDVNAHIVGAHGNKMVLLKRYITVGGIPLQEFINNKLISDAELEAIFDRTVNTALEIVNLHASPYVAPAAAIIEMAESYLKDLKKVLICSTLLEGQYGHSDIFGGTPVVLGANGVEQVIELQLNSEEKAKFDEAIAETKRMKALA

As to `CCC(=Cc1cccc([N+](=O)[O-])c1)C(=O)NCC1CCN(c2nc(N)c3cc(OC)c(OC)cc3n2)CC1`, the values for the growth inhibition in assay [1] and in assay [4] were 62% (active) and 101% (active), respectively. The values for the inhibition in assay [2] and in assay [3] were 25% and 6%, respectively. In addition, the outcome in assay [5], in assay [6], in assay [7] and in assay [8] was inactive.
In the case of `CN1CCCN(Cc2ccc(-c3cccc(NC(=O)c4cccc(C#N)c4)c3)cc2)CC1`, the growth inhibition in assay [1] was 64% (active); in assay [4] it was 101% (active). Besides, the figures for the inhibition in assay [2] and in assay [3] were 17% and -2%, respectively. Also, the outcome in assay [5], in assay [6], in assay [7] and in assay [8] was inactive.
In the case of `Cc1c(-c2cccc(NC(=O)C(C)(C)Oc3ccc(Cl)cc3)c2)nc2ncccn12`, the results for the growth inhibition in assay [1] and in assay [4] were 95% (active) and 98% (active), respectively. The inhibition (usually the relative decrease from the control value, in per cent) is 0% in assay [2] and -3% in assay [3]. Moreover, the result in assay [5], in assay [6], in assay [7] and in assay [8] was inactive.
Regarding `CCCCn1c(C(C)Oc2ccc(Cl)cc2Cl)nc2cc(S(N)(=O)=O)ccc21` (centres undefined), the growth inhibition in assay [1] was 45%; in assay [4], 94% (active). Also, the inhibition in assay [2] is 24%; in assay [3], -2%. Besides, the outcome in assay [5], in assay [6], in assay [7] and in assay [8] was inactive.
Regarding `Cc1cc(C(=O)Nc2ccc3c(c2)CCN3C2CCN(Cc3csc4ccccc34)C2)no1` (centres undefined), the growth inhibition in assay [1] and in assay [4] was 96% (active) in each case. Moreover, the inhibition in assay [2] is 1%; in assay [3], 0%. The result in assay [5], in assay [6], in assay [7] and in assay [8] was inactive.
With `O=C(Cn1c(=O)oc2ccccc21)N1CCC(n2c(=O)n(CCCN3CCOCC3)c3ccccc32)CC1`, the growth inhibition is 101% (active) in assay [1] and 99% (active) in assay [4]. Also, the inhibition in assay [2] was 11%; in assay [3] it was 5%. Moreover, the result in assay [5], in assay [6], in assay [7] and in assay [8] was inactive.
On to `COc1ccccc1C1CCN(C2CCC(NC(=O)/C=C/c3cccc(C(F)(F)F)c3)CC2)CC1` (centres undefined), for which the figures for the growth inhibition in assay [1] and in assay [4] were 34% and 99% (active), respectively. Also, the inhibition is 38% in assay [2] and -3% in assay [3]. Further, the result in assay [5], in assay [6], in assay [7] and in assay [8] was inactive.
Turning to `CN1CCN(CCCN(Cc2cccc(-c3cccc(CNCc4ccc5c(c4)OCO5)c3)c2)C(=O)CCC2CCCC2)CC1`, the growth inhibition was 80% (active) in assay [1] and 98% (active) in assay [4]. Also, the inhibition in assay [2] is 85% (active); in assay [3], 1%. The outcome in assay [5], in assay [6], in assay [7] and in assay [8] was inactive.
`Cc1cc(NN=CC=Cc2ccccc2)c2cc(F)ccc2n1`: the growth inhibition is 36% in assay [1] and 101% (active) in assay [4]. Besides, the inhibition was 8% in assay [2] and -2% in assay [3]. In addition, the result in assay [5], in assay [6], in assay [7] and in assay [8] was inactive.
`O=C(Nc1ccc(Cl)cc1)Nc1cccc(-c2cccc(-c3nc4ccc(C(F)(F)F)cc4[nH]3)c2)c1`: the growth inhibition in assay [1] is 97% (active); in assay [4], 99% (active). Besides, the results for the inhibition in assay [2] and in assay [3] were 87% (active) and 1%, respectively. For the same compound, the outcome in assay [5], in assay [6], in assay [7] and in assay [8] was inactive.
For the compound `COc1ccc(Nc2nccc(N3CCC(NC(=O)Nc4cccc(OC)c4)C3)n2)cc1` (centres undefined), the growth inhibition in assay [1] is 48%; in assay [4] it was 99% (active). For the same compound, the results for the inhibition in assay [2] and in assay [3] were 23% and -1%, respectively. Moreover, the outcome in assay [5], in assay [6], in assay [7] and in assay [8] was inactive.
As to `Cc1cccc2[nH]c(-c3ccc(-c4ccc(NC(=O)Nc5ccc(F)c(F)c5F)cc4)s3)nc12`, the growth inhibition in assay [1] is 99% (active); in assay [4], 100% (active). For the same compound, the results for the inhibition in assay [2] and in assay [3] were 58% (active) and 2%, respectively. Moreover, the outcome in assay [5], in assay [6], in assay [7] and in assay [8] was inactive.
Turning to `CC(Cc1ccc(CN(CC(N)=O)Cc2ccc(CC(C)NCCc3cccc(Cl)c3)cc2)cc1)NCCc1cccc(Cl)c1` (centres undefined), the values for the growth inhibition in assay [1] and in assay [4] were 68% (active) and 95% (active), respectively. Also, the values for the inhibition in assay [2] and in assay [3] were 26% and 2%, respectively. For the same compound, the outcome in assay [5], in assay [6], in assay [7] and in assay [8] was inactive.
As to `O=C(c1cc(-c2ccco2)[nH]n1)N1CCN(S(=O)(=O)c2ccc(Cl)cc2)CC1`, the growth inhibition in assay [1] is 95% (active); in assay [4] it was 96% (active). Moreover, the inhibition in assay [2] was -5%; in assay [3] it was 2%. Further, the outcome in assay [5], in assay [6], in assay [7] and in assay [8] was inactive.
On to `CC(NC(=O)NC1CCC(CCN2CCCc3ccccc32)CC1)c1cccc2ccccc12` (centres undefined), for which the growth inhibition in assay [1] was 83% (active); in assay [4], 90% (active). Besides, the inhibition in assay [2] was -4%; in assay [3], -1%. The result in assay [5], in assay [6], in assay [7] and in assay [8] was inactive.
As for `CC1CCN(CCCNc2ccc(C(=O)Nc3ccc(C(F)(F)F)cc3)cc2[N+](=O)[O-])CC1`, the growth inhibition in assay [1] is 100% (active); in assay [4], 101% (active). Further, the inhibition in assay [2] is 62% (active); in assay [3] it was -3%. Besides, the outcome in assay [5], in assay [6], in assay [7] and in assay [8] was inactive.
For the compound `O=C(NC(Cc1ccccc1)C(=O)O)c1cc(=O)c2ccccc2o1` (centres undefined), the growth inhibition is 10% in assay [1] and 99% (active) in assay [4]. The figures for the inhibition in assay [2] and in assay [3] were 53% (active) and -6%, respectively. The result in assay [5], in assay [6], in assay [7] and in assay [8] was inactive.
Take `CCCCCCNC(=O)C1Cc2c([nH]c3ccccc23)C2(CCN(CCc3ccccc3)CC2)N1` (centres undefined): the growth inhibition in assay [1] was 34%; in assay [4] it was 96% (active). The inhibition is 41% in assay [2] and 4% in assay [3]. For the same compound, the result in assay [5], in assay [6], in assay [7] and in assay [8] was inactive.
